From PubChem BioAssay AID504832 (National Center for Advancing Translational Sciences (NCATS), 2011)
In all, about 310,000 compounds went through this assay and about 18,000 (5.8%) were called active. Roughly 22% stayed inconclusive and do not appear here. Calls follow the shape of the dose curve; as a rule, active = well fitted inhibition curve with a large enough effect; inconclusive = small, poorly fitted or top-dose-only effect, or another doubt; inactive = no such curve, though single readings can be large or run the other way. The list comes from a sample in which actives are over-represented; it also holds similar structures and randomly drawn compounds.

Assay: Primary qHTS for delayed death inhibitors of the malarial parasite plastid, 48 hour incubation
Conditions: P. falciparum luciferase growth in erythrocytes; series mostly up to 28.7 µM; activity change, negative = inhibition: at the top concentration
Outline: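 Firefly luciferase activity from engineered P. falciparum reports growth; inhibitors lower the luminescent signal. Cultures contained 2% hematocrit erythrocytes at 0.1% final parasitemia.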
% is scaled to controls: 0 for no effect and ±100 for the full control effect; potency is read from the fitted curve at half-maximal effect.

| SMILES | Potency | activity change, negative = inhibition |
| --- | --- | --- |
| CN1CCN(CCNC(=O)Nc2ccccc2[N+](=O)[O-])CC1 |  | -5.7% [at 0.00184 µM] (inactive) |
| COc1ccc(C(=O)Nc2ccnn2C2CCN(Cc3ccncc3)CC2)cc1 |  | 24.7% (inactive) |
| Cc1sc2ncnc(Sc3nc4ccccc4s3)c2c1C | 1.85 µM (active) |  |
| N/C(=N\OC(=O)/C=C/c1ccccc1)c1ccc(Br)cc1 |  | 4.81% (inactive) |
| c1ccc(C2CNCc3c2ccc2ccccc32)cc1 (configuration not stated) | 10.4 µM (active) |  |
| COC(=O)c1cccc(N(CC(=O)NCC2CCCO2)C(=O)CCC(=O)Nc2cc(C)on2)c1 (configuration not stated) |  | 7.34% (inactive) |
| Cc1cccc(NC(=S)NCCc2ccc(Cl)cc2)c1C | 2.94 µM (active) |  |
| CC(=O)N1CCCc2cc(S(=O)(=O)N3CCCC(C(=O)N4CCN(c5cccc(Cl)c5)CC4)C3)ccc21 (configuration not stated) | 4.15 µM (active) |  |
| CCc1ccc(NC(=O)Cn2nnc(C(=O)NCc3ccc4c(c3)OCO4)c2N)cc1 |  | 26.2% (inactive) |
| COc1ccc(CNC(=O)C(NS(=O)(=O)c2cccc3nsnc23)C(C)C)cc1 (configuration not stated) |  | 11.9% (inactive) |
| Cc1nn(C(C)C(=O)NCCC2=CCCCC2)c(=O)c2nn(-c3ccccc3)c(C)c12 (configuration not stated) |  | -12.9% (inactive) |
| CS(=O)(=O)c1ccc(C(=O)OCC(=O)NNC(=O)COc2ccc(Cl)cc2)cc1 |  | 11.1% (inactive) |
| NS(=O)(=O)c1cccnc1Nc1cccc(Cl)c1 |  | 33.3% (inactive) |
| COc1ccccc1C(=O)NCCC(=O)NN1C(=O)NC2(CCCCC2)C1=O |  | 4.51% (inactive) |
| CCN(CC)c1ccc(/C=N/NC(=O)CNC(=O)c2cccnc2)cc1 |  | 30.6% (inactive) |
| COC(=O)c1c(NC(=O)c2ccccc2F)sc2c1C(C(=O)OC)CC2 (configuration not stated) |  | 12.9% (inactive) |
| CSc1ncnc2sc(C)c(C)c12 |  | -21.6% (inactive) |
| CC1(C)CC(=O)C=C(Nc2ccccc2)C1 |  | -13.2% (inactive) |
| CCN(CC)CCCNC(=S)N(CCO)Cc1cc2cc3c(cc2[nH]c1=O)OCO3 |  | 26.3% (inactive) |
| Cc1ccc(O)c(NC(=S)NC(=O)COc2ccc(Br)cc2)c1 |  | 5.89% (inactive) |
| C=CCC1(C#N)C(=S)NC(C)=C(C(=O)OCC)C1c1ccccc1 (configuration not stated) | 1.47 µM (active) |  |
| CN1CCN(CCCCOc2cccc3ccccc23)CC1 |  | -23.8% (inactive) |
| O=C(Nc1cccc(Cl)c1)c1cc(S(=O)(=O)N2CCCCC2)c[nH]1 |  | 19.9% (inactive) |
| OC(COc1ccccc1)Cn1cc(Br)cn1 (configuration not stated) |  | 21.9% (inactive) |
| Cc1cc(C)cc(NC(=O)COc2coc(CN3CCN(c4ccccc4)CC3)cc2=O)c1 | 13.1 µM (active) |  |
| O=C(COC(=O)c1cc(=O)[nH]c2ccccc12)NCc1cccc(Cl)c1 |  | -24.3% (inactive) |

| SMILES | Potency | activity change, negative = inhibition |
| --- | --- | --- |
| O=C(NNc1c2ccccc2nc2ccccc12)c1cc2ccccc2cc1O | 11.7 µM (active) |  |
| O=C(COC(=O)c1ccc([N+](=O)[O-])cc1Cl)NC(=O)c1ccccc1 |  | 7.05% (inactive) |
| CCC1CCCCN1C(=S)Nc1ccc(S(=O)(=O)Nc2ncccn2)cc1 (configuration not stated) |  | 2.45% (inactive) |
| Cc1cc(-c2ccc(S(=O)(=O)N3CCc4ccccc4C3)s2)on1 |  | 0.317% (inactive) |
| O=C(c1ccc(Cl)s1)N(Cc1nnc(-c2ccccc2Cl)o1)C1CC1 |  | 7.39% (inactive) |
| O=C(OCC(=O)N1CCc2ccccc21)c1ccc([N+](=O)[O-])cc1 |  | -15.6% (inactive) |
| CCOc1ccc(CC(=O)NC2CCN(Cc3ccccc3)CC2)cc1 |  | 1.1% (inactive) |
| O=C(Nc1ccc2c(c1)OCCO2)c1ccc(Cl)c(S(=O)(=O)N2CCCCC2)c1 | 6.57 µM (active) |  |
| O=c1c(-c2ccc3c(c2)OCCO3)c(C(F)(F)F)oc2cc(O)cc(O)c12 |  | -13.8% (inactive) |
| Cc1ccc(C)c(NC(=O)COC(=O)Cn2c(C)csc2=O)c1 |  | 1.84% (inactive) |
| COc1cc(C2/C(=C(\O)c3ccc4c(c3)CC(C)O4)C(=O)C(=O)N2c2nnc(C)s2)cc(OC)c1OC (configuration not stated) |  | 2.05% (inactive) |
| CN1CCN(NC(=O)Nc2ccc(Br)cc2)CC1 |  | 84% (inactive) |
| Cc1ccc2c(CN3CCN(S(=O)(=O)c4ccccc4C(F)(F)F)CC3)cc(=O)oc2c1 | 11.7 µM (active) |  |
| CC(C)(CNCC(O)c1ccccc1)N1CCOCC1 (configuration not stated) |  | 42.7% (inactive) |
| O=C(c1cccc(S(=O)(=O)N2CCOCC2)c1)N1CCOCC1 |  | 3.35% (inactive) |
| COc1ccc(CNC(=O)[C@H](Cc2c[nH]c3ccccc23)NC(C)=O)cc1OC |  | 6% (inactive) |
| CS/C(=C\C(=O)c1ccco1)Nc1ccccc1Cl | 8.28 µM (active) |  |
| Cc1cccc(OCCC(=O)OCc2csc(CC(=O)Nc3ccccc3C)n2)c1 |  | -15.4% (inactive) |
| COc1ccc(C)cc1N(C(=O)Cn1nnc(-c2ccc(C)o2)n1)C(C(=O)NC1CCCC1)c1ccncc1 (configuration not stated) | 5.22 µM (active) |  |
| CC(C)(C)c1ccccc1NC(=O)CN1C(=O)NC2(CCCC2)C1=O |  | -0.115% (inactive) |
| CC(=O)Nc1ccc(NC(=O)C2CCCN2S(=O)(=O)c2cccc(C(F)(F)F)c2)cc1 (configuration not stated) |  | 56.5% (inactive) |
| COc1ccc(OCc2cc(C(=O)N3CCCC3)no2)c2ccccc12 |  | -19.2% (inactive) |
| Cc1cc(NC(=O)CSC2=NS(=O)(=O)c3cc(Cl)ccc3N2)no1 |  | 15.9% (inactive) |
| O=C(CCS(=O)(=O)c1ccccc1)NC1CCCC1 |  | 122% (inactive) |
| CC[C@]1(c2ccccc2OC)C(=O)N(C(=O)OC)N1C(=O)OC |  | -64% (inactive) |
| CC(=O)Nc1cccc(NC(=O)c2ccc3c(c2)CCN3S(C)(=O)=O)c1 |  | 11.6% (inactive) |
